LGR2 antag: blocks bursicon-induced cAMP signaling via Drosophila LGR2 | HEK293 LGR2, CRE-luciferase, bursicon-stimulated, 4 h | inhibition, % at 9.99 µM | 380,000 compounds, 0.35% hits | AID 720647;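 active = drop in luminescence signal, shown as inhibition above about 50% in the replicate tests, limit read from the data, passing the limit was not always enough; inconclusive = probably only some replicates passing the limit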;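 note: agonist challenge used bursicon conditioned medium at about half maximal strength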
EWS-Fli block: EWS/Fli transcriptional activity inhibition | A673 NR0B1-luciferase reporter, viability-normalised | inhibition, % at 12.6 µM | 350,000 compounds, 0.67% hits;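 active = mean inhibition of at least 50% after viability correction, with every replicate also passing that limit; inconclusive = mean reaches 50% but only one of two replicates passes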;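 note: firefly luciferase signal divided by Alamar Blue viability fluorescence both relative to DMSO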
TROY signal inh: blocks TROY-dependent signaling in reporter cells | Q293 LMP1-TROYcd NF-kB luciferase reporter, 4 h | inhibition, % at 10 µM | 360,000 compounds, 0.98% hits | AID 1347056;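 active = compounds whose plate-normalised and pattern-corrected inhibition of the luciferase reporter signal at the single screening dose is 50% or more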
EBV LMP1 NFkB: Epstein-Barr LMP1 NF-kappaB reporter inhibition | LMP1-induced NF-kappaB luciferase reporter cells, luminescence | inhibition, % at 12.5 µM | 350,000 compounds, 0.69% hits | AID 504558; in the data active = inhibition above about 41%; inconclusive = no clear call, values can overlap the other calls;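 note: 0% = neutral control wells and 100% = reference inhibitor control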
PAX8 reporter: PAX8 transcriptional activity inhibition | inhibition, % at 12.6 µM | RMG-I TPO-luciferase reporter, SteadyGlo, 24 h | 360,000 compounds, 1.2% hits;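 active = mean replicate inhibition at least 60% with every replicate also reaching 60%; inconclusive = only one of the two criteria is met; inactive = mean below 60% and not all replicates reaching 60%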;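 note: luciferase light reporting Pax8 driven TPO promoter activity; plate controls were median of neutral control wells for no effect and mitoxantrone controls for full effect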
TWEAK-Fn14 inh: inhibitors of TWEAK-Fn14 interaction signaling; TWEAK-stimulated Fn14 reporter cells, luciferase luminescence, 8 h; inhibition, % at 10 µM; 360,000 compounds, 2% hits; in the data active = inhibition above about 50%
The depositor's hits bear a star; ? = inconclusive; · = no result given; ! = not confirmed by another sample. Hits are enriched below; roughly 3.1% of the tested compounds scored in any of these assays.

SMILES | LGR2 antag | EWS-Fli block | TROY signal inh | EBV LMP1 NFkB | PAX8 reporter | TWEAK-Fn14 inh
Fc1ccc(COc2ccccc2CNCc2ccncc2)cc1 | -2 | 15 | 2 | 2 | 12 | 14
Cc1ccc(S(=O)(=O)N(C)C[C@@H]2Oc3c(NC(=O)C4CCCCC4)cccc3C(=O)N([C@H](C)CO)C[C@@H]2C)cc1 | · | 10 | · | · | 25 | ·
CNc1ncnc(Sc2nc(N)nc3nc[nH]c23)c1[N+](=O)[O-] | 7 | 64* | 2 | 0 | 95* | 27
CC(C)NC(=O)N(C)C[C@H]1Oc2ccc(NC(=O)C3CCCCC3)cc2C(=O)N([C@H](C)CO)C[C@H]1C | 9 | 3 | · | · | -9 | ·
Cc1nn(-c2ccccc2)c2sc(C(=O)O)cc12 | · | · | -10 | 5 | · | -2
Cc1ccc2c(c1)c(CC(=O)Nc1ccc(F)cc1)c(C(=O)O)n2C | 1 | -14 | 14 | -5 | · | 106*
Cc1ccc(NC(=S)c2nc3ccccc3[nH]2)c(C)c1 | -38 | · | -11 | -2 | -137 | 10
C[C@@H]1CCCCO[C@@H](CN(C)C(=O)c2ccccc2)[C@H](C)CN([C@H](C)CO)C(=O)c2cc(NS(=O)(=O)c3ccc(F)cc3)ccc2O1 | -13 | 1 | · | · | 4 | ·
COc1ccc(NC(=O)Nc2ccc3c(c2)C(=O)N([C@@H](C)CO)C[C@H](C)[C@@H](CN(C)Cc2ccc4c(c2)OCO4)OCCCC[C@@H](C)O3)cc1 | -10 | 1 | · | · | -5 | ·
CCOc1ccc(NC(=O)/C(C#N)=C/c2cn(CC(=O)O)c3ccccc23)cc1 | · | 15 | -3 | 16 | 8 | 92*
Cc1ccc(-c2nc3ccccc3nc2-c2ccccc2)cc1 | -1 | 2 | -1 | 0 | -14 | 96*
C/C(=C\CNc1ncnc2nc[nH]c12)CO | -8 | 2 | -1 | -6 | · | 7
Cn1cc(C2=C(c3ccc(Cl)cc3Cl)C(=O)NC2=O)c2ccccc21 | 47 | -79 | 16 | -80 | 92* | 35
Cc1ccc(CNC(=S)NC2CCC(C(C)(C)C)CC2)cc1 (stereo not drawn) | 16 | · | 51* | 10 | -4 | -15
COc1cc(C2CC(=O)Oc3cc4c(cc32)OCO4)cc(OC)c1OC (stereo not drawn) | -8 | -10 | 19 | -11 | -21 | -23
Cc1ccc(S(=O)(=O)Nc2cccc3c2O[C@H](CN(C)S(=O)(=O)c2ccccc2)[C@@H](C)CN([C@@H](C)CO)C3=O)cc1 | -4 | -23 | · | · | 28 | ·
O=C(/C=C/c1ccc(O)c(O)c1)c1ccccc1O | -89 | 35 | -13 | 2 | -139 | 35
Cc1ccc(/C=C2/CNC/C(=C/c3ccc(C)cc3)C2=O)cc1 | 55* | 53* | 38 | 80* | 31 | 104*
CC(=O)C1=C(O)C(=O)N(CCC(=O)O)C1c1ccccc1Cl (stereo not drawn) | · | · | -19 | 1 | · | 59*
O=C(C1CCC(CNS(=O)(=O)c2cccs2)CC1)N1CCN(c2ccc(Cl)cc2)CC1 (stereo not drawn) | 33 | · | 48 | 33 | 68* | 50
O=C(NC(=S)Nc1ccccc1N1CCCC1)c1ccccc1Br | 12 | 24 | 7 | -7 | 50 | 23
Fc1cccc(CN2C[C@@H]3N[C@H](C2)C3c2ccc(-c3ccccc3)cc2)c1 (stereo partly drawn) | -30 | -7 | · | · | 89*! | ·
COc1ccc(Cl)cc1NC(=O)CN(C)CC(=O)NCc1cccs1 | -10 | 0 | -16 | -4 | 14 | -13
Cc1[nH]n(-c2ccccc2)c(=O)c1N=Nc1c(O)cc(S(=O)(=O)N(C)C)c2ccccc12 | 20 | -14 | 49 | 23 | 53 | 88*
COc1cccc(C#Cc2ccc([C@@H]3[C@H](CO)N4C(=O)CN(C(=O)c5ccccc5)C[C@@H]34)cc2)c1 | 4 | -2 | · | · | 69* | ·
SMILES | LGR2 antag | EWS-Fli block | TROY signal inh | EBV LMP1 NFkB | PAX8 reporter | TWEAK-Fn14 inh
COC(=O)C[C@@H]1C=C[C@H](NS(=O)(=O)c2ccccc2F)[C@@H](CO)O1 | -1 | 2 | · | · | 1 | ·
COc1ccc(CN2CC3(C2)CN(C(=O)Nc2ccc(F)cc2)[C@@H](CO)c2[nH]c4cc(OC)ccc4c23)cc1 | -7 | -3 | · | · | · | ·
Cc1[nH]c2ccccc2c1C1=NNC(=Nc2ccc(F)cc2)SC1 | -1 | 12 | 25 | -28 | 52 | 55*
O=C1c2ccccc2C(=O)N1CSc1nnc(Nc2ccccc2)s1 | 25 | -3 | -10 | -7 | -2 | -6
CSC(=N/N=C(\N)c1cnccn1)SC | -1 | · | -9 | 43* | -11 | -18
COc1ccc2c3c([nH]c2c1)[C@@H](CO)N(C(=O)c1ccncc1)CC31CCN(C(=O)Nc2cccc(F)c2)CC1 | 21 | -11 | · | · | · | ·
COc1ccccc1C#Cc1ccc([C@H]2[C@H](CO)N3CCCCN(C(=O)C4CCCC4)C[C@@H]23)cc1 | · | 3 | · | · | -15 | ·
C[C@H]1CN([C@@H](C)CO)C(=O)Cc2cc(NC(=O)Nc3ccc4c(c3)OCO4)ccc2O[C@@H]1CN(C)S(C)(=O)=O | 3 | · | · | · | -10 | ·
CO[C@H]1CN(C)C(=O)c2ccc(NC(C)=O)cc2OC[C@H](C)N(Cc2nccs2)C[C@@H]1C | -7 | · | · | · | -18 | ·
CCC(C)n1c(SCC(=O)NCc2ccco2)nnc1-c1cccc(S(=O)(=O)N2CCOCC2)c1 (stereo not drawn) | 14 | · | -10 | 0 | · | 3
C=CCNC(=O)/C(C#N)=C/c1c(C)nn(-c2ccc(Cl)cc2)c1Cl | 21 | 4 | 0 | -7 | 11 | 51*
CN1CCN(C(=O)[C@@H]2[C@@H](CO)[C@@H]3Cn4c(ccc(-c5ccncc5)c4=O)[C@@H]3N2CC2CC2)CC1 | 5 | -13 | · | · | -27 | ·
CN(C)CC(CCC(CN(C)C)C(=O)c1ccccc1)C(=O)c1ccccc1 (stereo not drawn) | · | · | 56* | 84* | · | 98*
CCCN(C)C[C@H]1Oc2cc(-c3cccc(OC)c3)ccc2S(=O)(=O)N([C@@H](C)CO)C[C@H]1C | 3 | 5 | · | · | · | ·
COc1ccc(CN(C)C[C@H]2OCCCC[C@H](C)Oc3ccc(NC(=O)Nc4ccc(C(F)(F)F)cc4)cc3C(=O)N([C@@H](C)CO)C[C@H]2C)cc1 | · | 67* | · | · | 106* | ·
COCC(=O)Nc1ccc2c(c1)[C@@H]1C[C@@H](CC(=O)NCC3CC3)O[C@@H](CO)[C@@H]1O2 | 15 | -6 | · | · | · | ·
Cc1ccccc1-c1ccc([C@@H]2[C@H](CO)N3CCCCN(S(=O)(=O)Cc4ccccc4)C[C@@H]23)cc1 | 0 | 57* | · | · | -24 | ·
CC1CC(C)CN(C(=O)c2ccc(NC(=O)c3ccc(=O)[nH]c3)cc2)C1 (stereo not drawn) | -2 | 2 | -5 | 0 | 0 | -8
